A selection: hits, their analogues and other compounds. The true share with any hit is near 7.9%.
KB-3-1 tox – KB-3-1 parental cell cytotoxicity. Potency, µM (highest dose often 46.1 µM), usual class: cytotoxic. actives 1.4% (n = 400,000). KB-3-1 viability, CellTiter-Glo ATP luminescence, 72 h; further: on the % scale 0 is the no-effect control and ±100 the full control effect; nearly all actives have a fitted effect of over 60% in size
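Here the drug-naive KB-3-1 line serves as comparator for MDR sub-line selectivity; cells received compound titrations, 72 h at 37 °C, then CellTiter-Glo readout.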
SW480 rerep – inducers of DNA re-replication in SW480 colon cancer cells; Potency, µM (highest dose often 46.1 µM), inactives show at the top dose re-replication activation, actives largely listed as activators; SW480 DNA re-replication, Hoechst DNA content imaging, 48 h; actives 1.8% (n = 340,000); further: % of control where 0% means no effect; nearly all actives have a fitted effect of over 55% in size
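250 cells/well; 23 nL cpd via pin tool; 48 hr, 37 C, 5% CO2; Hoechst 40 min; imager read of total nuclear intensity, ex 405/em 500-530 nm.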
HT1080-NT tox – kills 2HG-producing HT-1080-NT fibrosarcoma cells; HT-1080-NT fibrosarcoma viability, CellTiter-Glo ATP luminescence, 48 h; Potency, µM (top dose mostly 46.1 µM), for the others: at the highest dose activity, negative = less viability, most hits filed as cytotoxic; AID 686970; actives 1.6% (n = 360,000);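 further: NT is the 2HG producing partner of a matched IDH1 knockdown line; 0% = DMSO-treated cells and -100% = media-only wells without cells; nearly all actives have a fitted effect of over 55% in size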
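A 48-hour cytotoxicity screen used HT-1080-NT cells plated 2 hours before compound delivery. ATP-based CellTiter-Glo luminescence measured viability, normalized to DMSO and no-cell controls.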
MCF10A rerep – inducers of DNA re-replication in MCF 10A breast cells | MCF 10A DNA re-replication, Hoechst nuclear intensity, 48 h | Potency, µM (doses to about 46.1 µM), inactives show at the highest dose activity, positive = re-replication, actives largely listed as activators | actives 2.9% (n = 350,000) | AID 624296; further: % of control where 0% means no effect; nearly all actives have a fitted effect of over 50% in size
KB-V1 cytotox – kills drug-selected multidrug resistant KB-V1 cells; Potency, µM (doses to about 46.1 µM), actives largely listed as cytotoxic; KB-V1 MDR cells viability, CellTiter-Glo, 72 h; actives 3.4% (n = 400,000); further: on the % scale 0 is the no-effect control and ±100 the full control effect; nearly all actives have a fitted effect of over 60% in size
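Luminescent ATP read-out (CellTiter-Glo, 10 min) measures survival of drug-selected KB-V1 MDR cells after 72 h, 37 degrees C compound exposure. Medium: phenol-red-free DMEM, 10% FBS. Values from fitted concentration-response curves.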
HT1080 IDH1KD tx – kills HT-1080 cells with IDH1 knockdown; AID 686971; actives 2% (n = 360,000); HT-1080 IDH1 knockdown viability, ATP luminescence, 48 h; Potency, µM (top dose mostly 46.1 µM), for inactives: at the highest dose activity, negative = toxicity, most hits filed as cytotoxic;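 further: 0% = DMSO wells and -100% = cell-free medium wells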
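Knockdown cells (IDH1KD HT-1080) received compounds 2 h after plating at 750 cells/well and were kept 48 h at 37 °C in 5% FBS RPMI. A CellTiter-Glo luminescence read gave % activity for curve fitting.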
Active calls of the source: *; i = inactive; ? = inconclusive; · = not tested or not shown; [ ] = remark or other dose. The call rests on the fitted dose curve; in most records, active means well fitted curve in the direction sought with a large enough effect; inconclusive means small, poorly fitted or top-dose-only effect, or another doubt; inactive means no such curve, though single readings can be large; an effect the other way counts as inactive or inconclusive. Potency means the concentration at half of the fitted maximal effect.

SMILES	KB-3-1 tox	SW480 rerep	HT1080-NT tox	MCF10A rerep	KB-V1 cytotox	HT1080 IDH1KD tx
COc1cc2c(cc1OC)C(c1ccc(Cl)cc1)=NCC2	i	10.8%	7.6%	5.3%	i	-10.5%
Cc1cccc(C2=NN(c3ccccc3)[C@@H](C(=O)N3CCOC3=O)[C@@H]2c2ccc([N+](=O)[O-])cc2)c1	i	16.6%	-16.0%	-8.1%	i	-12.5%
NC(=O)C1CCN(c2ncnc3c2cnn3-c2cccc(Cl)c2)CC1	i	·	·	·	i	·
COc1ccc(OC(C)C(=O)Nc2cccc([N+](=O)[O-])c2)cc1 (stereo not given)	i	-149.3%	-8.0%	-42.6%	16.4µM*	-1.8%
CCCc1cc(N2CCN(C(=O)c3ccco3)CC2)n2c(nc3ccccc32)c1C#N	i	?	-25.6%	20.6µM*	i	-13.3%
Cc1noc(-c2ccc(Cl)cc2)c1C(=O)O/N=C(\N)c1ccc(C(C)(C)C)cc1	?	-2.0%	?	?	18.4µM*	?
Clc1cccc(Cl)c1Cn1cnc2c(N3CCCCCC3)ncnc21	i	?	-5.9%	-3.9%	8.2µM*	-4.0%
C[n+]1ccc(/C=C/c2cc[n+](C)c3ccccc23)c2ccccc21	?	·	·	·	i	·
Cc1ccccc1Nc1nc(N)nc(CSc2nc3ccccc3c(=O)n2CCCO)n1	i	4.3%	?	-4.2%	i	-20.1%
COc1cccc(C(=O)/C=C2\Sc3ccccc3N2C)c1	?	?	-7.6%	18.4µM*	i	-14.0%
C/C=C(/C)C(=O)O[C@@H]1c2cc3c(c(OC)c2-c2c(cc(OC)c(OC)c2OC)[C@@H](OC(C)=O)[C@@H](C)[C@H]1C)OCO3	i	2.9%[9.22 µM]	1.8%	24.0%	i	10.7%
COc1ccc(C2=C(C)C(=O)N(Cc3ccc(C(=O)Nc4cccc(F)c4)cc3)S2(=O)=O)cc1	i	·	·	·	i	·
COc1ccc(NC(=O)c2cc(CN3C(=O)c4ccccc4C3=O)ccc2OC)cn1	?	-0.4%[9.22 µM]	?	13.3%	?	20.6µM*
O=C(/C=C/c1ccccc1)c1c[nH]c2ccccc12	i	?	-0.8%	-1.3%	i	0.3%
COC1=CC(=O)c2c(ccc3ncnc(N)c23)C1=O	2.06µM*	?	4.11µM*	15.8%	1.84µM*	2.91µM*
O=C1CCC[C@@H]2[C@@H](Cc3ccccc3)[C@@H](Nc3ccccc3)C[C@@H]3CCN1[C@@H]32	i	·	·	·	?	·
Cc1ccccc1CNc1ncnc2cc(Cl)ccc12	i	-2.1%	?	-15.8%	i	?
COc1cc(OC)c2c(-c3cccc(-c4ccc(OC)c(OC)c4)c3)cc(=O)oc2c1	i	2.06µM*	?	1.3µM*	i	?
CCCCc1c(-c2cccc(Br)c2)ncn1CCc1ccccc1OC	?	·	14.6µM*	·	10.3µM*	?
NC(=S)N/N=C1\CCSc2ccc(Cl)cc21	i	18.4µM*	-10.9%	-1.6%	?	-6.5%
O=C(Nc1nonc1-c1ccc(Br)cc1)c1ccco1	i	·	·	·	i	·
Cc1cccc(N2C(S)=C(C#N)C(=O)NC2c2ccco2)c1 (stereo not given)	i	-1.2%	1.9%	?	?	-8.1%
O=C(CSc1nc2ccccc2[nH]1)N1CCOCC1	i	·	·	·	?	·
O=C(CCCn1c(=S)[nH]c2ccc(Br)cc2c1=O)N1CCN(c2ccccn2)CC1	i	?	-18.7%	?	2.91µM*	-0.7%
COc1ccc2oc(C(=O)OCC(=O)N3C(C)CCCC3C)c(C)c2c1 (stereo not given)	i	3.0%	-6.0%	10.7%	i	-4.1%

Screening results from PubChem.
